Results: paper PMC4552634, “A New Set of Chemical Starting Points with Plasmodium falciparum Transmission-Blocking Potential for Antimalarial Drug Discovery” (PLoS ONE, 2015)
The whole screen tested about 13,000 compounds, of which about 3,200 (25%) showed an effect of 50% or more. This is one part of the list.

These molecules were tested on P. falciparum stage V gametocytes. Conditions: 48 h, 5 µM; inhibitor.
Set-up: BacTiter-Glo ATP luminescence viability of purified stage V gametocytes in 384-well plates, per cent inhibition versus DMSO

Row | Structure (SMILES) | % Inhibition [%]
1 | COc1ccc(CNCc2ccc(F)cc2)cc1-c1ccc(S(=O)(=O)NCCN2CCCC2)cc1 [TCMDC-132294] | 108.8
2 | N=C(N)c1cc(Br)cc(NC(=O)Nc2cc(Br)cc(C(=N)N)c2)c1 [TCMDC-124180] | -21.96
3 | O=C(CCc1cnc[nH]1)Nc1ccc(-c2ccc(-c3nc4ccccc4[nH]3)cc2)cc1 [TCMDC-132156] | -24.85
4 | Cc1cc(C)c(NC(=O)NC2CCN(CCCCCNC(=O)/C=C/c3ccc(Cl)c(Cl)c3)CC2)c(C)c1 [TCMDC-135717] | -32.07
5 | COc1ccc2cc(C(c3nnnn3CC3CCCO3)N3CCc4ccccc43)c(=O)[nH]c2c1 (stereo not drawn) [TCMDC-123534] | 43.68
6 | Cc1ccc(S(=O)(=O)Nc2ccc(Nc3nccc(Nc4cccc5[nH]ncc45)n3)cc2)cc1 [TCMDC-136297] | -19.92
7 | CCN(CC)CCN(Cc1ccc(-c2ccc(C(F)(F)F)s2)cc1)C(=O)Cn1c(CCc2cccc(F)c2F)nc(=O)c2ccccc21 [TCMDC-141262] | 57
8 | O=C(Nc1ccc(Oc2cccnc2)cc1)C1CCN(Cc2cc(Cl)ccc2O)CC1 [TCMDC-124640] | -32.1
9 | COc1cccc(C(=O)C2CC2CN(C)CC(O)c2cc(C)c(OC)cc2C)c1 (stereo not drawn) [TCMDC-136802] | 18.93
10 | CN(CC(=O)Nc1cc(C(F)(F)F)ccc1-n1cncn1)Cc1ccc2ccccc2c1 [TCMDC-125257] | -1.841
11 | Oc1ccc(OCc2ccccn2)cc1 [TCMDC-125881] | 0.9057
12 | CCCCCCN1CCC(CNCc2cccc([N+](=O)[O-])c2)CC1 [TCMDC-141211] | 17.53
13 | O=C(/C=C/c1ccc(Cl)c(Cl)c1)NCCCCCN1CCC(CCNC(=O)c2snnc2-c2ccccc2)CC1 [TCMDC-140007] | -18.32
14 | Cc1cccc2[nH]c(-c3cccc(-c4cccc(NC(=O)Nc5ccsc5)c4)c3)nc12 [TCMDC-133213] | -5.013
15 | O=C(NCCCCN1CCC(c2ccc(OC(F)(F)F)cc2)CC1)c1ccc(NC(=O)c2ccc(Cl)cc2)cc1 [TCMDC-138327] | 35.48
16 | Cc1nc2nc(N)nc(N)c2c(C)c1Cc1ccccc1 [TCMDC-137670] | -13.55
17 | O=C(c1cccs1)N(Cc1cccc(-c2ccc(CNC3CCCC3)cc2)c1)C1CCN(Cc2ccccc2)CC1 [TCMDC-140567] | 107
18 | Cc1c(C)n(C2CCCC2)c2ncnc(OC3CCN(CC(=O)NC4CC4)CC3)c12 [TCMDC-133310] | -5.87
19 | CCC(C)(C)c1ccc2nc(N)nc(N)c2c1C [TCMDC-137829] | -16.15
20 | Cc1cccc2[nH]c(-c3cccc(-c4cccc(NC(=O)c5cccnc5Cl)c4)c3)nc12 [TCMDC-136839] | 42.83
21 | CCN1CCC(NCc2ccc(-c3ccc(Cl)cc3)cc2)CC1 [TCMDC-141354] | 41.97
22 | O=c1cc(NCCCNCc2cc(C(F)(F)F)ccc2Cl)[nH]c2ccccc12 [TCMDC-139422] | 4.715
23 | COc1cc(NC(=O)Nc2cccc3ccccc23)c(OC)cc1Cl [TCMDC-123751] | 9.254

Row | Structure (SMILES) | % Inhibition [%]
24 | NC1=NC(c2ccccc2)(c2ccccc2)C(=O)N1Cc1ccc(-c2ccncc2)cc1 [TCMDC-136894] | 25.37
25 | COc1cc(C(F)(F)F)nc2c(CNCCCNc3cc(=O)c4ccccc4[nH]3)scc12 [TCMDC-141145] | -12.37
26 | O[C@H](c1cc(C(F)(F)F)nc2c(C(F)(F)F)cccc12)[C@@H]1CCCCN1 [TCMDC-123920] | 23.74
27 | COc1ccc(CCN(C)CCCOc2ccc(NC(=O)c3cccc4c(=O)c5ccccc5[nH]c34)cc2)cc1OC [TCMDC-132116] | 43.65
28 | CC(C(=O)N1CCCC1)N1CCN(C(c2ccccc2)c2ccccc2)CC1 (stereo not drawn) [TCMDC-123562] | 15.58
29 | Cc1cccc2[nH]c(-c3ccc(-c4ccc(CN5CCN(c6ccncc6)CC5)cc4)cc3)nc12 [TCMDC-132919] | 17.4
30 | COc1cc2nc(NCC3CCCO3)n3nc(-c4ccccc4)nc3c2cc1OC (stereo not drawn) [TCMDC-125295] | -4.624
31 | CC(C)(C)OC(=O)NCc1ccc(Nc2nnc(-c3ccc(OCC(=O)NCc4ccc(C(C)(C)C)cc4)c([N+](=O)[O-])c3)o2)cc1 [TCMDC-134991] | 114.3
32 | O=S(=O)(NC1CCN(c2ccnc3cc(Cl)ccc23)C1)c1ccc(F)cc1 (stereo not drawn) [TCMDC-133654] | 5.841
33 | Cc1cccc2[nH]c(-c3ccc(-c4ccc(NC(=O)Nc5ccc(Cl)cc5)cc4)cc3)nc12 [TCMDC-133184] | -26.89
34 | O=C(/C=C/c1ccc(Cl)c(Cl)c1)NCCCCCN1CCC(C(=O)Nc2ccc(F)c(Cl)c2)CC1 [TCMDC-136112] | 0.5724
35 | COC(=O)c1cc(NC(=O)Nc2ccc(Cn3ncc(N4CCCNCC4)c(Cl)c3=O)cc2)cc(C(=O)OC)c1 [TCMDC-133324] | 3.06
36 | NC(N)=NN=Cc1c2ccccc2c(Cl)c2c(Cl)cccc12 [TCMDC-137898] | 83.04
37 | COc1ccc2ncc(F)c(NC(=O)C3CCC(NCc4cc5c(F)cccc5[nH]4)CC3)c2n1 (stereo not drawn) [TCMDC-136354] | -14.12
38 | Cc1[nH]c(C)c(-c2ccc(-c3cc(C(F)(F)F)cc(C(F)(F)F)c3)nc2)c(=O)c1Br [TCMDC-136015] | 76.88
39 | CCc1nc(N)nc(N)c1-c1ccccc1 [TCMDC-124296] | -28.74
40 | COc1cc2c(cc1OCCN1CCC(N)CC1)N(C(=O)/C=C/c1ccccc1Cl)CC2 [TCMDC-140969] | 75.81
41 | Cc1[nH]c(C)c(-c2ccc(OCCOc3ccc(C(F)(F)F)cn3)cc2)c(=O)c1Br [TCMDC-135554] | 40.45
42 | Cc1ccc(-n2c(C)nc3c(Nc4ccc(-c5ccncc5)cc4)ncnc32)c(C)c1 [TCMDC-136289] | 103.3
43 | Clc1ccc(-c2ccc(C=NNc3nc(Nc4ccccc4)nc(Nc4ccccc4)n3)o2)cc1Cl [TCMDC-124152] | 3.438
44 | Oc1[nH]c2ccccc2c1N=NC(=S)N1CCOCC1 [TCMDC-124263] | 29.38
45 | CC(C)N1CCN(C(CN2CCN(CCCOc3ccc4nonc4c3)CC2)c2ccc(F)cc2)CC1 (stereo not drawn) [TCMDC-135500] | 92.96
46 | CCn1c(-c2nonc2N)nc2c(Cl)ncc(O[C@H](CCN)c3ccccc3F)c21 [TCMDC-133566] | -5.634

Row | Structure (SMILES) | % Inhibition [%]
47 | Cc1cc(OCC2CCCN(c3ncc(C(=O)NC4CC4)cc3Cl)C2)ccc1F (stereo not drawn) [TCMDC-134314] | 18.53
48 | CC(C)CNCc1cccc(-c2ccc(CN(CCCN3CCN(C)CC3)C(=O)CCC3CCCC3)cc2)c1 [TCMDC-140558] | 107.6
49 | Cc1cccc(Cl)c1S(=O)(=O)N1CCCCC(c2ccc(C(F)(F)F)cc2)=N1 [TCMDC-134535] | 25.02
50 | CN1CCC(Oc2ccc(NC(=O)c3ccc4c(=O)n(Cc5ccccc5)cnc4c3)cc2Cl)CC1 [TCMDC-132373] | -13.59
51 | NCc1cccc(-c2cccc(CN(C(=O)Nc3ccccc3)C3CCN(Cc4ccccc4)CC3)c2)c1 [TCMDC-140583] | 102.4
52 | CC(C)CNCc1cccc(-c2ccc(CN(C(=O)c3cccs3)C3CCN(Cc4ccccc4)CC3)cc2)c1 [TCMDC-140569] | 103.7
53 | CCc1sc(-c2ccc(C(C)(C)C)cc2)nc1C(=O)NCCCN1CCCC1=O [TCMDC-133692] | 75.07
54 | COc1ccc(OC)c2c1CCN(CCN1CCC(C(=O)Nc3ccc(C(=O)Nc4ccc(Cl)cc4)cc3)CC1)C2 [TCMDC-138820] | 2.402
55 | O=C(O[C@H]1CN[C@H](C#Cc2cc3c(Nc4ccc(OCc5cccc(F)c5)c(Cl)c4)ncnc3s2)C1)N1CCCC1 [TCMDC-135291] | -17.95
56 | CCOC(=O)c1ccc(NC(=O)Nc2cccc(-c3cccc(-c4nc5ccccc5[nH]4)c3)c2)cc1 [TCMDC-133263] | 2.081
57 | Cc1cccc2[nH]c(-c3cccc(-c4ccc(NC(=O)c5cccnc5)cc4)c3)nc12 [TCMDC-136929] | -10.6
58 | COc1cc(CNCCCCCCNCc2cc(OC)c(OC)c3ccccc23)c2ccccc2c1OC [TCMDC-137981] | 104.3
59 | Oc1cccc(-c2nc(-c3ccccc3)c(-c3ccc(Oc4ccc(-c5[nH]c(-c6cccc(O)c6)nc5-c5ccccc5)cc4)cc3)[nH]2)c1 [TCMDC-125666] | -19.27
60 | O=C1C(=Cc2cc(Cc3ccccc3)ccc2O)SC(=S)N1Cc1ccccc1 [TCMDC-124107] | 17.72
61 | Cc1cccc2[nH]c(-c3cccc(-c4ccc(NC(=O)Cc5ccccn5)cc4)c3)nc12 [TCMDC-132178] | -17.95
62 | O=C(Nc1ccc(Cl)c(Cl)c1)Nc1ccc2c(c1)CCNCC2 [TCMDC-133731] | 29.44
63 | Cc1cccc2[nH]c(-c3cccc(-c4ccc(NC(=O)Cc5ccon5)cc4)c3)nc12 [TCMDC-136906] | -38.48
64 | CC(C)CCn1c(Sc2ccc([N+](=O)[O-])cc2C(F)(F)F)nnc1-c1ccccc1Cl [TCMDC-135484] | 10.18
65 | CCc1nc2c(N)nc(N)nc2nc1-c1ccc(OC)cc1 [TCMDC-132107] | 7.623
66 | COc1ccc(NC(=O)Nc2ccc(C)c(-c3ccc(C(=O)NCCN4CCCC4)cc3)c2)cc1 [TCMDC-134196] | -27.29
67 | Cc1ccccc1C1CCN(C2CCC(NC(=O)/C=C/c3ccc4c(c3)OC(F)(F)O4)CC2)CC1 (stereo not drawn) [TCMDC-133520] | -82.53
68 | CCC(NC[C@@H](O)[C@H](Cc1ccccc1)NC(=O)c1cc(C2CCCC2)cc(N2CCCC2=O)c1)c1cccc(Cl)c1 (stereo partly drawn) [TCMDC-135265] | 4.239
69 | O=C(NCCNc1ccnc(NCc2ccc(F)cc2)n1)c1cc2ccccc2s1 [TCMDC-133646] | -28.02
